From PubChem BioAssay (NCI)
Compounds without any hit were thinned out: in the full panel of roughly 83,000, 20% have a hit.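 Interpretation: 100, growth as untreated; towards 0, rising growth inhibition; 0, no net growth; 0 to -100, cell death. Compounds scoring below 10 were considered active.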 Values without a mark were called inactive. The source made the active and inactive calls.

The compounds below were run on MALME-3M melanoma (assay: NCI-60 one-dose screen, 48 h (100 = growth as untreated, 0 = no growth, -100 = all killed)). Settings: 10 µM unless noted.
With `CC(=O)N1N=C(c2ccc(Cl)cc2)CC1c1c(C)nn(-c2ccccc2)c1N(C)Cc1ccccc1` (stereo not given) the growth was 83.1%.
`CC1(C)CC2(C)CC(=O)C1C(C(=O)O)C2C(=O)O` (stereo not given) showed a growth of 110%.
`COc1ccc(-c2cnc(SCC(=O)Nc3ccc(-c4nc5ccccc5s4)cc3)n2-c2ccc(OC)cc2)cc1` was tested, and the growth was 129%.
For `COc1ccc2c(c1)[n+](=O)c(C(=O)/C=C/c1cc(OC)c(OC)c(OC)c1)c(C)n2[O-]`, the growth was 91.8%.
With `Nc1c(C(=O)Nc2cccc(Cl)c2)sc2nc3c(cc12)C(O)CCC3` (stereo not given) the growth was 40.2%.
Work on `COc1cccc(-c2nc(-c3ccc(N)cc3)co2)c1` yielded a growth of 114%.
`O=C(Nc1ccccc1S)c1ccccc1` was tested, and the growth was 116%.
`COc1ccc2c(c1)c(CC(=O)[Se]C)c(C)n2C(=O)c1ccc(Cl)cc1` was tested, and the growth was -41.9% (active).
Work on `Nc1nc(SCc2cccnc2)c2ncn(C3OC(CO)C(O)C3O)c2n1` (stereo not given) yielded a growth of 92.4%.
`O=C1c2cc3c(cc2-c2c1c1ccc(Cl)cc1c(=O)n2CCCNCCO)OCO3` was tested, and the growth was -84.8% (active).
`N#Cc1c(NC(=O)c2ccco2)[n+]([O-])c2cc(Cl)c(Cl)cc2[n+]1[O-]` gave a growth of 123%.
In the case of `Cc1[nH]ccc2cc3nc4ccccc4c3cc12`, the growth is reported as 29.8%.
`C=C1CC[C@@H]2[C@](C)(COC(C)=O)[C@H](OC(C)=O)CC[C@@]2(C)[C@@H]1CC(NCc1ccccc1)C1=CCOC1=O` (stereo not given in full) showed a growth of 77.1%.
With `COC(=O)c1cc2oc(/C=N\NC(=O)c3cc4oc(C)c(C)c4[nH]3)cc2[nH]1` the growth was 82.5%.
For `O=C(CSc1nnc(-c2cc(-c3ccccc3)nc3ccccc23)o1)c1ccc(Br)cc1`, the growth was 97.3%.
For `O=c1oc2c(cc1-c1ccc([N+](=O)[O-])cc1)C(O)Oc1ccccc1-2` (stereo not given), the growth was 77.6%.
`CC(C)Sc1nc(Cl)c(C#N)c(-c2ccc(F)cc2)n1` showed a growth of 100%.
With `Cc1cc(C)cc(S(=O)(=O)n2ccc(-c3ccc4c(c3)CCC(C)(C)O4)n2)c1` the growth was 82.9%.
Compound `CCc1nn2c(-c3ccc(Cl)cc3C)c(-c3cc(OC)c(OC)c(OC)c3)nc2s1` has a growth of 68%.
`O=C(Nc1cccc(-n2cc(-c3ccncc3)c(-c3cc(O)cc(Cl)c3)n2)c1)Nc1ccc(Cl)c(Cl)c1` was tested, and the growth was -35.1% (active).
With `COc1ccccc1-n1c(-c2ccc(O)cc2C)cn2c3c(=O)[nH]c(=O)n(C)c3nc12` the growth was 97.6%.
Compound `CCCCCN1C(=O)CCC1=O` has a growth of 90.3%.
`O=C1NCCc2c1noc2-c1ccccc1` was tested, and the growth was 108%.
With `CCOC(=O)c1cc2oc(/C=C/c3cc(=O)c4cc(Cl)ccc4o3)cc2[nH]1` the growth was -14.5% (active).
`COc1cc(/C=C/C(=O)c2c(C)n([O-])c3ccccc3[n+]2=O)cc(OC)c1OC` showed a growth of 66.2%.
In the case of `O=C(c1ccccc1)C(CN1CCCCC1)c1ccccc1` (stereo not given), the growth is reported as -3.92% (active).
`c1ccc2c(-c3nc4ccccc4[nH]3)cccc2c1` showed a growth of 38.1%.
`COc1cc(/C=C/c2cc(/C=C/c3ccc(O)c(OC)c3)n(C(=O)Cc3ccccc3)n2)ccc1O` was tested, and the growth was -0.485% (active).
Compound `O=C1NC(=O)/C(=C/c2ccc(Cl)cc2Cl)N1` has a growth of 100%.
`Nc1nc2c(c(=O)[nH]1)C1(C(=O)Nc3ccccc31)c1c(nc(N)[nH]c1=O)N2` showed a growth of 99.9%.
`COc1ccc(NS(=O)(=O)N2CCCCC2)cc1` was tested, and the growth was 117%.
In the case of `COc1ccc(-c2cc(-c3cccnc3)nc3sc(C(=O)Nc4ccccc4)c(N)c23)cc1OC`, the growth is reported as 109%.
`C/C(=C\CCc1ccoc1)CC/C=C(\C)CCCNc1ccc(F)cc1` showed a growth of 88.2%.
`Cc1cc2c(cc1C)[n+](Cc1ccc3ccccc3c1)cn2Cc1ccc2ccccc2c1` was tested, and the growth was -78.7% (active).
For `CCN(CC)CCCCCCCNc1c2ccc(Cl)cc2nc2ccc(OC)cc12`, the growth was -20.6% (active).
`Cc1cc(C(=O)Nc2ccc3cc(CN4CCOCC4)ccc3n2)c(C)n1-c1ccccc1` was tested, and the growth was 11.4%.
In the case of `COc1cc(Cl)cc(-c2nn(-c3cccc(NC(=O)c4cc(C(F)(F)F)cc(C(F)(F)F)c4)c3)cc2-c2ccncc2)c1`, the growth is reported as 104%.
In the case of `O=C(NCCNC(=O)Oc1cccc2ccccc12)Oc1cccc2ccccc12`, the growth is reported as 141%.
For `COC(=O)[C@H](Cc1cn(C)cn1)NC(=O)[C@H](C)NC(=O)Nc1cc(C(F)(F)F)cc(C(F)(F)F)c1`, the growth was -81.3% [100 µM] (active).
Compound `O=C1CNc2cc(Cl)ccc2N1` has a growth of 104%.

The compounds below were run on MDA-MB-231 breast in the same assay as above. Settings: 10 µM unless noted.
`CC(=O)N1N=C(c2ccc(Cl)cc2)CC1c1c(C)nn(-c2ccccc2)c1N(C)Cc1ccccc1` (stereo not given) showed a growth of 81.1%.
`CC1(C)CC2(C)CC(=O)C1C(C(=O)O)C2C(=O)O` (stereo not given) was tested, and the growth was 107%.
With `COc1ccc(-c2cnc(SCC(=O)Nc3ccc(-c4nc5ccccc5s4)cc3)n2-c2ccc(OC)cc2)cc1` the growth was 111%.
`COc1ccc2c(c1)[n+](=O)c(C(=O)/C=C/c1cc(OC)c(OC)c(OC)c1)c(C)n2[O-]` gave a growth of 67.9%.
`Nc1c(C(=O)Nc2cccc(Cl)c2)sc2nc3c(cc12)C(O)CCC3` (stereo not given) gave a growth of 42.6%.
`COc1cccc(-c2nc(-c3ccc(N)cc3)co2)c1` gave a growth of 88.1%.
With `O=C(Nc1ccccc1S)c1ccccc1` the growth was 102%.
`COc1ccc2c(c1)c(CC(=O)[Se]C)c(C)n2C(=O)c1ccc(Cl)cc1` showed a growth of 44.4%.
Work on `Nc1nc(SCc2cccnc2)c2ncn(C3OC(CO)C(O)C3O)c2n1` (stereo not given) yielded a growth of 94.7%.
In the case of `O=C1c2cc3c(cc2-c2c1c1ccc(Cl)cc1c(=O)n2CCCNCCO)OCO3`, the growth is reported as -79.5% (active).
`N#Cc1c(NC(=O)c2ccco2)[n+]([O-])c2cc(Cl)c(Cl)cc2[n+]1[O-]` gave a growth of 93.9%.
Compound `Cc1[nH]ccc2cc3nc4ccccc4c3cc12` has a growth of 26.3%.
`C=C1CC[C@@H]2[C@](C)(COC(C)=O)[C@H](OC(C)=O)CC[C@@]2(C)[C@@H]1CC(NCc1ccccc1)C1=CCOC1=O` (stereo not given in full) was tested, and the growth was 64.7%.
`COC(=O)c1cc2oc(/C=N\NC(=O)c3cc4oc(C)c(C)c4[nH]3)cc2[nH]1` showed a growth of 107%.
`O=C(CSc1nnc(-c2cc(-c3ccccc3)nc3ccccc23)o1)c1ccc(Br)cc1` was tested, and the growth was 95.4%.
`O=c1oc2c(cc1-c1ccc([N+](=O)[O-])cc1)C(O)Oc1ccccc1-2` (stereo not given) showed a growth of 114%.
For `CC(C)Sc1nc(Cl)c(C#N)c(-c2ccc(F)cc2)n1`, the growth was 111%.
Work on `Cc1cc(C)cc(S(=O)(=O)n2ccc(-c3ccc4c(c3)CCC(C)(C)O4)n2)c1` yielded a growth of 93.5%.
Compound `CCc1nn2c(-c3ccc(Cl)cc3C)c(-c3cc(OC)c(OC)c(OC)c3)nc2s1` has a growth of 73.8%.
`O=C(Nc1cccc(-n2cc(-c3ccncc3)c(-c3cc(O)cc(Cl)c3)n2)c1)Nc1ccc(Cl)c(Cl)c1` was tested, and the growth was -38.1% (active).
Work on `COc1ccccc1-n1c(-c2ccc(O)cc2C)cn2c3c(=O)[nH]c(=O)n(C)c3nc12` yielded a growth of 65%.
`CCCCCN1C(=O)CCC1=O` gave a growth of 109%.
In the case of `O=C1NCCc2c1noc2-c1ccccc1`, the growth is reported as 122%.
`CCOC(=O)c1cc2oc(/C=C/c3cc(=O)c4cc(Cl)ccc4o3)cc2[nH]1` gave a growth of 78.9%.
`COc1cc(/C=C/C(=O)c2c(C)n([O-])c3ccccc3[n+]2=O)cc(OC)c1OC` gave a growth of 78.9%.
For `O=C(c1ccccc1)C(CN1CCCCC1)c1ccccc1` (stereo not given), the growth was 22.6%.
In the case of `c1ccc2c(-c3nc4ccccc4[nH]3)cccc2c1`, the growth is reported as 41.4%.
For `COc1cc(/C=C/c2cc(/C=C/c3ccc(O)c(OC)c3)n(C(=O)Cc3ccccc3)n2)ccc1O`, the growth was 15.2%.
`O=C1NC(=O)/C(=C/c2ccc(Cl)cc2Cl)N1` gave a growth of 110%.
Work on `Nc1nc2c(c(=O)[nH]1)C1(C(=O)Nc3ccccc31)c1c(nc(N)[nH]c1=O)N2` yielded a growth of 98.7%.
For `COc1ccc(NS(=O)(=O)N2CCCCC2)cc1`, the growth was 91.5%.
Compound `COc1ccc(-c2cc(-c3cccnc3)nc3sc(C(=O)Nc4ccccc4)c(N)c23)cc1OC` has a growth of 69.7%.
`C/C(=C\CCc1ccoc1)CC/C=C(\C)CCCNc1ccc(F)cc1` gave a growth of 72.9%.
For `Cc1cc2c(cc1C)[n+](Cc1ccc3ccccc3c1)cn2Cc1ccc2ccccc2c1`, the growth was -75.7% (active).
With `CCN(CC)CCCCCCCNc1c2ccc(Cl)cc2nc2ccc(OC)cc12` the growth was -30% (active).
`Cc1cc(C(=O)Nc2ccc3cc(CN4CCOCC4)ccc3n2)c(C)n1-c1ccccc1` showed a growth of 70.9%.
With `COc1cc(Cl)cc(-c2nn(-c3cccc(NC(=O)c4cc(C(F)(F)F)cc(C(F)(F)F)c4)c3)cc2-c2ccncc2)c1` the growth was 56.7%.
Compound `O=C(NCCNC(=O)Oc1cccc2ccccc12)Oc1cccc2ccccc12` has a growth of 68.8%.
For `COC(=O)[C@H](Cc1cn(C)cn1)NC(=O)[C@H](C)NC(=O)Nc1cc(C(F)(F)F)cc(C(F)(F)F)c1`, the growth was -76.4% [100 µM] (active).
In the case of `O=C1CNc2cc(Cl)ccc2N1`, the growth is reported as 98.3%.
